From PubChem BioAssay AID1159580 (chemical genetic matrix, 2015)
Hit rate of the full screen: of about 5,500 compounds, about 2,000 (36%) were called active. Inconclusive results (about 18%) are left out. Cut-off read from the data, not from the text of the source: active = normalized growth mostly below about 0.91 (no sharp cut-off); inconclusive = no clear call, values can overlap the other calls; inactive = mostly above about 0.92. The list shows a part of the results.

Assay: chemical genetic growth profiling, strain panel (AID 1159580);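 note: tested at 20 µM; growth read once vehicle control cultures reached saturation at 30 °C; 1 = growth at the plate median or of vehicle wells; lower values mean less growth of the strain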
Conditions: S. cerevisiae deletion strains, growth OD
[1] = locus YCL061C, strain MRC1, hits give low values
[2] = locus YHR030C, strain SLT2, hits give low values
[3] = locus YJL187C, strain SWE1, hits give low values

Measured: normalized growth

Cc1onc(-c2ccccc2Cl)c1C(=O)N1CCCN2C(=O)c3ccccc3C21 (centres undefined)
inactive: locus YAL013W, strain DEP1, hits give low values 1 | locus YBR229C, strain ROT2, hits give low values 0.989 | [1] 0.985 | locus YDL101C, strain DUN1, hits give low values 0.963 | locus YDR150W, strain NUM1, hits give low values 0.971 | locus YEL061C, strain CIN8, hits give low values 1.01 | locus YGR078C, strain PAC10, hits give low values 0.994 | [2] 0.942 | locus YHR087W, strain rtc3, hits give low values 0.987 | [3] 1.01 | locus YJR043C, strain POL32, hits give low values 0.968 | locus YJR075W, strain HOC1, hits give low values 1.03 | locus YKL190W, strain CNB1, hits give low values 1 | locus YLR039C, strain RIC1, hits give low values 0.995 | locus YLR058C, strain SHM2 (second series), hits give low values 0.985 | locus YLR085C, strain ARP6, hits give low values 1.01 | locus YLR262C, strain YPT6, hits give low values 0.995 | locus YML094W, strain GIM5, hits give low values 1 | locus YMR219W, strain ESC1, hits give low values 1.01 | locus YMR263W, strain SAP30, hits give low values 0.999 | locus YMR307W, strain GAS1, hits give low values 0.992 | locus YNL128W, strain TEP1, hits give low values 0.991 | locus YNL153C, strain GIM3, hits give low values 0.972 | locus YNL298W, strain CLA4 (second series), hits give low values 0.998 | locus YNL322C, strain KRE1, hits give low values 1 | locus YNR030W, strain Alg12, hits give low values 0.993 | locus YPL055C, strain LGE1, hits give low values 1.01 | locus YPL241C, strain CIN2, hits give low values 0.987 | locus YPR135W, strain CTF4, hits give low values 0.931

CCCCC(=O)O[C@]1(C(=O)CO)CCC2C3CCC4=CC(=O)CC[C@]4(C)C3[C@@H](O)C[C@@]21C (some centres undefined)
inactive: locus YAL021C, strain ccr4, hits give low values 0.974 | locus YAL026C, strain drs2, hits give low values 0.982 | locus YAL030W, strain snc1, hits give low values 0.976 | locus YBL061C, strain skt5, hits give low values 0.988 | locus YBR009C, strain hhf1, hits give low values 0.985 | locus YBR023C, strain chs3, hits give low values 0.987 | locus YBR171W, strain sec66, hits give low values 0.976 | locus YBR231C, strain swc5, hits give low values 0.979 | locus YBR279W, strain paf1, hits give low values 0.989 | locus YCL011C, strain gbp2, hits give low values 0.963 | locus YCL016C, strain dcc1, hits give low values 0.981 | [1] 0.983 | locus YCL069W, strain vba3, hits give low values 0.985 | locus YCR088W, strain abp1, hits give low values 0.991 | locus YDL005C, strain med2, hits give low values 0.979 | locus YDL040C, strain nat1, hits give low values 0.981 | locus YDR001C, strain nth1, hits give low values 0.987 | locus YDR069C, strain doa4, hits give low values 0.973 | locus YDR137W, strain rgp1, hits give low values 0.939 | locus YDR159W, strain sac3, hits give low values 0.97 | locus YDR195W, strain ref2 0.933 | locus YDR297W, strain sur2, hits give low values 0.981 | locus YDR334W, strain swr1, hits give low values 0.947 | locus YDR335W, strain msn5, hits give low values 0.975 | locus YDR392W, strain spt3, hits give low values 0.968 | locus YEL003W, strain gim4, hits give low values 0.997 | locus YEL037C, strain rad23, hits give low values 0.97 | locus YEL061C, strain CIN8 (second series), hits give low values 0.98 | locus YER015W, strain faa2, hits give low values 0.972 | locus YER016W, strain bim1, hits give low values 0.974 | locus YER111C, strain swi4, hits give low values 0.981 | locus YER155C, strain BEM2 (second series), hits give low values 0.981 | locus YFR010W, strain ubp6, hits give low values 0.957 | locus YGL167C, strain pmr1, hits give low values 0.976 | locus YGL173C, strain kem1, hits give low values 0.964 | locus YGL227W, strain vid30, hits give low values 0.984 | locus YGL240W, strain doc1, hits give low values 0.973 | locus YGL253W, strain hxk2, hits give low values 0.976 | locus YHR013C, strain ard1, hits give low values 0.972 | locus YHR027C, strain rpn1, hits give low values 0.974 | [2] 0.987 | locus YHR079C, strain IRE1, hits give low values 0.994 | locus YHR142W, strain chs7, hits give low values 0.941 | locus YJL092W, strain hpr5, hits give low values 0.984 | locus YJL095W, strain BCK1 (second series), hits give low values 0.976 | locus YJL095W, strain BCK1, hits give low values 0.998 | locus YJL115W, strain asf1, hits give low values 0.952 | locus YJL129C, strain trk1, hits give low values 0.954 | locus YJL154C, strain vps35, hits give low values 0.982 | locus YJL164C, strain tpk1, hits give low values 0.984 | locus YJL166W, strain qcr8, hits give low values 0.985 | [3] 0.992 | locus YJR066W, strain TOR1, hits give low values 0.943 | locus YKL160W, strain elf1, hits give low values 0.983 | locus YKR026C, strain gcn3, hits give low values 0.969 | locus YKR091W, strain srl3, hits give low values 0.98 | locus YLL001W, strain dnm1, hits give low values 0.96 | locus YLL026W, hits give low values 0.975 | locus YLL041C, strain sdh2, hits give low values 0.979 | locus YLR027C, strain aat2, hits give low values 0.978 | locus YLR113W, strain HOG1, hits give low values 0.986 | locus YLR221C, strain rsa3, hits give low values 0.988 | locus YLR258W, strain gsy2, hits give low values 0.989 | locus YLR262C, strain YPT6 (second series), hits give low values 0.966 | locus YLR320W, strain mms22, hits give low values 0.977 | locus YLR342W, strain FKS1, hits give low values 0.981 | locus YLR357W, strain rsc2, hits give low values 0.971 | locus YLR370C, strain arc18, hits give low values 0.981 | locus YLR384C, strain iki3, hits give low values 0.979 | locus YML120C, strain ndi1, hits give low values 0.973 | locus YMR058W, strain fet3, hits give low values 0.974 | locus YMR125W, strain sto1, hits give low values 0.961 | locus YMR129W, hits give low values 0.979 | locus YMR205C, strain PFK2, hits give low values 0.997 | locus YMR231W, strain pep5, hits give low values 0.98 | locus YNL071W, strain lat1, hits give low values 0.979 | locus YNL183C, strain NPR1, hits give low values 0.942 | locus YNL209W, strain ssb2, hits give low values 0.98 | locus YNL248C, strain rpa49, hits give low values 0.946 | locus YNL322C, strain KRE1 (second series), hits give low values 0.959 | locus YNR049C, strain mso1, hits give low values 0.98 | locus YOR001W, strain rrp6, hits give low values 0.98 | locus YOR070C, strain gyp1, hits give low values 0.994 | locus YOR080W, strain dia2, hits give low values 0.975 | locus YOR083W, strain WHI5, hits give low values 0.98 | locus YOR106W, strain vam3, hits give low values 0.977 | locus YOR231W, strain MKK1, hits give low values 0.976 | locus YOR265W, strain rbl2, hits give low values 0.977 | locus YOR270C, strain vph1, hits give low values 0.869 | locus YOR290C, strain snf2, hits give low values 0.991 | locus YPL051W, strain arl3, hits give low values 1 | locus YPL078C, strain atp4, hits give low values 0.971 | locus YPL106C, strain sse1, hits give low values 0.957 | locus YPL240C, strain hsp82, hits give low values 0.972 | locus YPL256C, strain CLN2, hits give low values 0.972
